Activity calls are given as the source filed them. The calls were made as follows: active = hit-call score of the fitted dose curve at least 0.9, where 1 is the maximum; inactive = score below 0.9.

This is an account of results in PubChem BioAssay (EPA / NIEHS).

This assay can be described thus: ATG_TAL_CIS: Attagene CIS-FACTORIAL HepG2 Assay for human TAL Basal Promoter (AID 2282966). The conditions noted are these: HepG2 Attagene cis-factorial TAL promoter reporter; actives raise or lower the signal. As for the experimental part:
ATG_CIS is a cell-based, multiplexed-readout assay that uses HepG2, a human liver cell line, with measurements taken at 24 hours after chemical dosing in a 24-well plate.ATG_TAL_CIS is one of 52 assay component(s) measured or calculated from the ATG_CIS assay. It is designed to make measurements of mRNA induction, a form of inducible reporter, as detected with fluorescence intensity signals by Reverse transcription polymerase chain reaction (RT-PCR) and Capillary electrophoresis technology.Data from the assay component ATG_TAL_CIS was analyzed into 1 assay endpoint. This assay endpoint, ATG_TAL_CIS, was analyzed with bidirectional fitting relative to DMSO as the negative control and baseline of activity. Using a type of inducible reporter, measures of mRNA for gain or loss-of-signal activity can be used to understand the background control at the transcription factor-level as they relate to the gene . Furthermore, this assay endpoint can be referred to as a secondary readout, because this assay has produced multiple assay endpoints where this one serves a background control function. To generalize the intended target to other relatable targets, this assay endpoint is annotated to the background measurement intended target family, where the subfamily is internal marker.
Human liver HepG2 cells are transiently transfected with multiple reporter transcription units (MRTUs) in 6-well plates using FuGene 6 reagent (Roche; 3 ml FuGene/1 mg DNA). The MRTU constructs are regulated by a cis-regulating element (promoter). […] A major difference between the CIS and TRANS system is that in CIS activities of endogenous TFs are measured, whereas the TRANS assay evaluates changes in activities of exogenous, chimeric NR-Gal4 proteins. […] At the end of 24 hour incubation, total RNA was isolated using TriZol reagent (Invitrogen). The isolated RNA is then reverse-transcribed using oligo(dT) primer and Mo-MLV reverse transcriptase (Invitrogen) with DNAse I (Ambion) treatment for 30 min. The one-tenth of the produced cDNA was amplified by PCR using Taq DNA polymerase (Invitrogen) and two reporter sequence-specific primers. The PCR products were fluorescently labeled by primer extension with 6-arboxyfluorescein (6-FAM) 5'-labeled reporter sequence-specific primer (2 min at 95 C, 20 s at 68 C and 10 min at 72 C) and these products were digested with 5U of HpaI (New England Biolabs) for 2h at 37 C. The fragments were purified using Qiaquick PCR columns (Qiagen), analyzed on an ABI 3130xL genetic analyzer (Applied Biosystems) with peak positions identified by using a set of X-rhodamine (ROX)-labeled MapMarker1000 molecular weight standards (BioVentures). The raw capillary electrophoresis data was processed using Attagraph software (Attagene).
As to `COc1ccc(S(=O)(=O)N2C(=O)[C@@](c3ccccc3OC)(N3C[C@H](O)C[C@H]3C(=O)N(C)C)c3cc(Cl)ccc32)c(OC)c1`, the AC50 – broadly, the concentration at which the activity in the assay is half-maximal – is 177 µM (active). Turning to `O=[N+]([O-])C(CO)(CO)CO`, the compound was called inactive. Take `COc1cc(/C=C/C(=O)CC(=O)/C=C/c2ccc(O)c(OC)c2)ccc1O`: the compound was called inactive. Same read-out and setting: then `Cc1cc(=O)[nH]c(=S)[nH]1`, with “inactive”. With `CCCCCCCCCCO`, the result was inactive. Still for that read-out and setting: then `Cc1nc(C)nc(N2C[C@@H](C)N(c3ccnc([C@@H](C)O)n3)[C@@H](C)C2)n1`, with “inactive”; and `O=C(N[C@@H](Cc1ccccc1)[C@@H](O)C(=O)N1C[C@@H](O)[C@@H](O)C1)c1cc2cc(Cl)ccc2[nH]1`, with “inactive”; and `CCOC(=O)C(C)(C)Oc1ccc(Cl)cc1`, with “inactive”. Regarding `Cc1ccc(N(C)C)cc1`, the outcome was inactive. Take `C1CCC(SSC2CCCCC2)CC1`: the result was inactive. Still for that read-out and setting: then `CCOC(=O)CCC(=O)OCC`, with “inactive”. Regarding `Cc1oc(-c2ccccc2)nc1CCOc1cccc2c1ccn2CCC(=O)O`, the call was inactive. With `Oc1ccc2ccccc2c1N=Nc1ccccc1`, the outcome was inactive. As to `COc1cc(S(=O)(=O)O)c(C)cc1N=Nc1c(O)ccc2cc(S(=O)(=O)O)ccc12`, the result was inactive.

Turning to `Clc1cc(Cl)c(Cl)cc1Cl`, the outcome was inactive. For `COC(=O)c1ccc(O)cc1`, the call was inactive. Take `Oc1ccc2c(c1)OC[C@@H](N1CCC(O)(c3ccc(F)cc3)CC1)[C@H]2O`: the compound was classed as inactive. The same measure, in the same setting: then `Nc1ccccc1N`, with “inactive”; and `COc1ccc2c(c1)c(CC(=O)O)c(C)n2C(=O)c1ccc(Cl)cc1`, with “inactive”.

As to `COCCOCCOC`, the compound was classed as inactive.

In the case of `COc1cccc2c1C(=O)c1c(O)c3c(c(O)c1C2=O)C[C@@](O)(C(=O)CO)C[C@@H]3O[C@H]1C[C@H](N)[C@H](O)[C@H](C)O1`, the outcome was inactive. Regarding `CCCCCCCCCCCCCCCCCC(=O)O`, the compound was called inactive.

As to `CCCCN(CCCC)CCCC`, the call was inactive.

`Cc1ccc(C)c(O)c1C`: the call was inactive. As for `C=CCc1ccc(O)c(OC)c1`, the compound was classed as inactive. Consider `COCCOC[C@H](CC1(C(=O)NC2CCC(C(=O)O)CC2)CCCC1)C(=O)Oc1ccc2c(c1)CCC2` (stereo not given in full), for which the call was inactive. Regarding `CCCCC(CC)COC(=O)CC(C(=O)OCC(CC)CCCC)S(=O)(=O)O` (stereo not given), the compound was called inactive. Consider `CCCCCCCCCCCCCO`, for which the result was inactive.

With `FC(F)(F)C(F)(F)C(F)(F)C(F)(F)C(F)(F)C(F)(F)CCI`, the compound was called inactive. In the case of `CN[C@H]1CC[C@@H](c2ccc(Cl)c(Cl)c2)c2ccc(S(N)(=O)=O)cc21`, the compound was called inactive. On to `CN1CCN(Cc2cc(-c3ccc4[nH]c(=O)oc4c3)co2)[C@@H](c2ccc(F)cc2)C1`, for which the call was inactive. Regarding `Cc1ccc(Cl)cc1`, the call was inactive. The same measure, in the same setting: then `CNC(=O)[C@H]1O[C@@H](n2cnc3c(NCc4cc(Cl)ccc4OCc4cc(C)no4)ncnc32)[C@H](O)[C@@H]1N`, with “inactive”. For `OC[C@@H](O)[C@@H](O)[C@H](O)[C@H](O)CO`, the compound was classed as inactive. On to `O=c1[nH]cc(F)c(=O)[nH]1`, for which the call was inactive. Consider `Nc1ccc(S(=O)(=O)c2ccc(N)cc2)cc1`, for which the call was inactive.

For `O=C(O)CCCCC(=O)O`, the compound was classed as inactive. In the case of `Cc1ccc(C(C)C)c(O)c1`, the compound was classed as inactive. Regarding `CCCCCCCCCCCC(=O)OC`, the call was inactive. Take `COc1cc(-c2nc(NC(=O)c3cc4cc(C)cc(C)c4n3CC(=O)O)sc2CCC2CCCCC2)c(OC)cc1Cl`: the AC50 was 100 µM (active).
